Assays:
Format in all cases: functional
Plasmodium falciparum [1] = assay: GSK_TCMDC: Inhibition of Plasmodium falciparum 3D7 in whole red blood cells, using parasite LDH activity as an index of growth. Test compounds present at 2uM
Plasmodium falciparum [2] = assay: GSK_TCMDC: Inhibition of Plasmodium falciparum Dd2 in whole red blood cells, using parasite LDH activity as an index of growth. Test compounds present at 2uM
HepG2 = assay: GSK_TCMDC: Percent inhibition of human HepG2 cell line. Test compounds present at 10uM.

SMILES | Inhibition (Plasmodium falciparum [1]) | Inhibition (Plasmodium falciparum [2]) | Inhibition (HepG2)
Cc1nc(NC(=N)N)nc2ccc(C(C)(C)C)cc12.Cl | 96% | 91% | 4%
c1ccc(Oc2ccc(Nc3nc(NCCc4c[nH]cn4)nc(NC4CCCC4)n3)cc2)cc1 | 97% | 23% | 0%
Cc1ccc2[nH]c(C)cc(=NN=Cc3ccccc3Cl)c2c1 | 100% | 62% | 6%
Cl.Nc1nc(Nc2ccc(Cl)cc2)nc2ccccc12 | 100% | 21% | 6%
CN1CCN(c2cc3c(cc2Cl)CCN3C(=O)Cc2ccc(Cl)c(NC(=O)Nc3cccc([N+](=O)[O-])c3)c2)CC1 | 99% | 51% | 0%
Cc1ccc(C)c(S(=O)(=O)NCC2CCN(Cc3ccc(O)cc3)CC2)c1.O=C(O)C(F)(F)F | 87% | 57% | 16%
O=C(Nc1ccccc1)N(Cc1ccc(-c2ccc(CNC3CCCC3)cc2)cc1)C1CCN(Cc2ccccc2)CC1.O=C(O)C(F)(F)F | 100% | 61% | 34%
CC1CCC2(CC1)N=C(N)N=C(N)N2OCc1cc2ccccc2c2ccccc12 (centres undefined) | 97% | 41% | 27%
Cl.c1cc2c3c(cccc3c1)NC(CCCCCCCCC1=Nc3cccc4cccc(c34)N1)=N2 | 93% | 6% | 14%
Cl.N#Cc1ccc2c(c1)CN(CCCCNC(=O)c1ccc(-c3ccccc3)cc1)CC2 | 96% | 10% | 0%
Cc1ccc(C(=O)Nc2ccc(-c3nc4ccccc4[nH]3)cc2)cc1S(=O)(=O)N1CCOCC1 | 90% | 16% | 56%
CC(CN1CCN(C)CC1)C(=O)Nc1ccc(-c2ccc(-c3nc4ccccc4[nH]3)cc2)cc1 (centres undefined) | 92% | 87% | 13%
COc1cc(C)ccc1N1CCN(CCCCNC(=O)c2ccc(NC(=O)c3ccc(Cl)cc3)cc2)CC1 | 99% | 31% | 30%
Cc1cc(Nc2ncc(Cl)c(Nc3ccccc3C(N)=O)n2)n[nH]1 | 98% | 96% | 70%
Cc1cccc2nc(-c3ccc(-c4ccc(CN5CCN(CCO)CC5)cc4)s3)[nH]c12.O=C(O)C(F)(F)F | 92% | 47% | 34%
Cc1ccc(/C=C/C(=O)NCCCCCN2CCCN(C(=O)Nc3ccc(Cl)c(Cl)c3)CC2)cc1 | 95% | 1% | 24%
COc1ccc(C2CC(=O)C3=C(C2)NC(C)=C(C(=O)OC(C)C)C3c2ccccc2F)cc1OC (centres undefined) | 100% | 99% | 14%
Cl.Oc1ccccc1Nc1nc(NCc2ccco2)c2ccccc2n1 | 99% | 71% | 0%
COc1ccc(Nc2nc(C)cc(NC3CCCC3)n2)cc1 | 98% | 59% | 34%
O=C(Nc1cccc(F)c1)c1ccc(C(=O)NC2CCN(CC3CCCCC3)CC2)cc1.O=C(O)C(F)(F)F | 96% | 16% | 22%
CCN(CC)CCN(Cc1ccc(-c2ccc(C(F)(F)F)cc2)cc1)C(=O)Cn1c(SCc2ccc(F)cc2)nc(=O)c2sccc21.O=C(O)C(O)C(O)C(=O)O | 100% | 65% | 51%
CCOc1ccc2[nH]c(C)cc(=NN=Cc3ccncc3)c2c1 | 99% | 78% | 8%
CCCc1cn2c3c(cc(C(=O)N[C@@H](Cc4ccccc4)[C@H](O)CNC4CCCCC4)cc13)N(CC)S(=O)(=O)CC2.O=CO | 98% | 98% | 2%

— ChEMBL document CHEMBL1157539, “Thousands of chemical starting points for antimalarial lead identification” (Nature, 2010)
